Laboratory results reported in PubChem BioAssay (NCI).
Where “and” joins values, the source holds several entries; their conditions need not be identical. Equal values may be shown once. The panel holds about 83,000 compounds, 20% with a hit somewhere; the sample as a whole holds those more often.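 Activity criterion: percent growth below 10, measured after cells in 96-well plates were exposed to a single compound concentration for 48 hours.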 Calls of active or inactive are those of the source.

What follows are compounds tested on MDA-MB-468 breast (assay: NCI-60 one-dose screen, 48 h (100 = growth as untreated, 0 = no growth, -100 = all killed)). Conditions: 10 µM unless noted.
For `Cc1cc(N(CCCl)CCCl)ccc1C=Nc1ccccc1-c1ccccc1`, the growth was 2.49% (active). In the case of `CCCn1cc2c3c(cccc31)[C@H]1C[C@@H](C)CN(C)[C@@H]1C2`, the growth is reported as 95.5% (inactive). `C[CH2][Hg][S]c1ccccc1C(=O)O` was tested, and the growth was -86.6% (active). In the case of `CNCc1cccnc1`, the growth is reported as 110% (inactive). In the case of `ClCCN(CCCl)c1nc(Cl)c(C2CC(c3ccccc3)=NN2c2cc(Cl)cc(Cl)c2)s1` (centres undefined), the growth is reported as 111% (inactive). With `CC(C)N=C(NC(C)C)N1CC1` the growth was 118% (inactive). `COc1ccc2c(c1)c(C1(O)CC(CSC#N)OC1=O)cn2C(=O)c1ccc(Cl)cc1` (centres undefined) was tested, and the growth was 109% (inactive). In the case of `O=S(=O)(F)c1ncnc2nc[nH]c12`, the growth is reported as 96.1% (inactive). `C/C(=C\c1ccn(-c2ccc(N)c(F)c2)n1)[C@@H]1C[C@@H]2O[C@]2(C)CCC[C@H](C)[C@H](O)[C@@H](C)C(=O)C(C)(C)[C@@H](O)CC(=O)O1` was tested, and the growth was 10.5% (inactive). `[Cl][Hg][n]1c(-c2ccco2)nc2ccccc21` was tested, and the growth was 94.4% (inactive). `O=C(O)CNC(=O)C(Cl)(Cl)Cl` was tested, and the growth was 98.8% (inactive). For `COc1cc(NC(C)CCCNC2CN3CCC2CC3)c2ncccc2c1` (centres undefined), the growth was -1.39% (active). With `COc1cc(/C=C\[N+](=O)[O-])ccc1OCc1ccccc1` the growth was 6.8% (active). In the case of `ClCCN(CCCl)c1ccc(/C=C\c2ccnc3ccccc23)cc1`, the growth is reported as 46.1% (inactive). `O=[N+]([O-])c1cc([N+](=O)[O-])c(Cl)cc1Cl` was tested, and the growth was -73.8% (active). For `COc1cc(C=Nc2cc(Cl)cc(Cl)c2)ccc1N(CCCl)CCCl`, the growth was 36.3% (inactive). With `COC(=O)[C@@H](C)C[C@H](Cc1ccc2ccccc2c1)NC(=O)c1csc([C@@H](C[C@H](C(C)C)N(C)C(=O)[C@@H](NC(=O)[C@H]2CCCCN2C)C(C)C)OC(C)=O)n1` the growth was 67% (inactive). With `NC(=O)CNc1ccc([As]=[As]c2ccc(NCC(N)=O)cc2)cc1` (centres undefined) the growth was -6.99% (active). `C/C(CC(C)(C)N1CC1)=N\NC(=O)Nc1cccc2ccccc12` was tested, and the growth was -2.46% (active). With `CC(=O)O[C@H]1CCC2C3CCC4=C/C(=N/O)CCC4(C)C3CCC21C` (some centres undefined) the growth was 97.7% (inactive). In the case of `CCCCCCCCCCCCCCCC[N+](C)(C)Cc1ccccc1`, the growth is reported as -27.3% (active) and -40.6% (active). For `O=[N+]([O-])CC(c1ccccc1Cl)c1c(-c2ccccc2)[nH]c2ccccc12` (centres undefined), the growth was 7.39% (active). For `CC1(C)N=C(N)N=C(N)N1c1cccc(CCCCc2ccc(Cl)c(S(=O)(=O)F)c2)c1`, the growth was 75.8% (inactive). `OC1CCCCC1N1CCC(c2ccccc2)CC1` (centres undefined) was tested, and the growth was 116% (inactive). In the case of `C[C@]12CC[C@H]3[C@@H](C[C@@H]4N=C(c5ccc(O)cc5)S[C@@]45C[C@H](O)CC[C@]35C)[C@@H]1CC[C@@H]2O`, the growth is reported as 81% (inactive). With `CC(C)CCC[C@@H](C)[C@H]1CC[C@H]2[C@@H]3CC=C4C[C@@H](OC(=O)Cc5ccc(N(CCCl)CCCl)cc5)CC[C@]4(C)[C@H]3CC[C@]12C` the growth was 107% (inactive). In the case of `CC[C@H](C)[C@H](NC(=O)CN(C)C)C(=O)N(C)[C@H](C[C@@H](OC(C)=O)c1nc(C(=O)NC23CC(C(=O)OC)(C2)C3)cs1)C(C)C`, the growth is reported as -14.9% (active). `[N-]=[N+]=CC(=O)CCC(=O)C=[N+]=[N-]` was tested, and the growth was 113% (inactive). With `Cc1cc(NC(=O)NCCCOc2ccc(N3C(N)=NC(N)=NC3(C)C)cc2Cl)ccc1S(=O)(=O)F` the growth was 7.83% (active). For `CC1(C)[C@H](O)[C@H](F)C[C@@]2(C)Oc3ccc(C(=O)Nc4ccc5c(c4)NC(=O)C54CCN(CCCCC#N)CC4)cc3C[C@H]12`, the growth was 7.2% (active). For `[N-]=[N+]=NC(C(=O)O)c1ccccc1` (centres undefined), the growth was 126% (inactive). With `C[C@]12CCc3nc(Nc4ccccc4F)sc3C1=CC[C@@H]1[C@@H]2CC[C@]2(C)C(=O)CC[C@@H]12` the growth was 23.7% (inactive). In the case of `Cc1cnc(/C=C/C(=O)O)cc1-c1cc2c(cc1C)C(C)(C)CCC2(C)C`, the growth is reported as 95.4% (inactive). With `CCC(=O)OC1CCn2c1nc1c2C(=O)C(C)=C(N2CC2)C1=O` (centres undefined) the growth was 44.3% (inactive). For `C1CNC2CCCC2C1` (centres undefined), the growth was 97.4% (inactive). `CC12CCC3C4CCC(=O)C=C4CCC3C1CC1CC(=O)OC12` (centres undefined) was tested, and the growth was 102% (inactive). In the case of `COc1ccc(C2=CC(c3ccc(OC)c(OC)c3)c3c(c4ccccc4oc3=O)O2)cc1OC` (centres undefined), the growth is reported as -8.37% (active). In the case of `COC(C)(C)CCC[C@H](C)C/C=C/C(C)=C/C(=O)OC(C)C`, the growth is reported as 86.7% (inactive). For `CCC(=O)C(CC(C)[N+](C)(C)C)(c1ccccc1)c1ccccc1` (centres undefined), the growth was 85.5% (inactive).
